The values below come from PubChem BioAssay (NCI).

Values joined by “and” are separate entries in the source; they are usually repeats but may differ in a detail not shown here. Identical values can stand only once. About 83,000 compounds went through this panel and 20% of them were active in at least one assay; those are over-represented in the sample as a whole.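 96-well plates, one dose, 48 hours. Percent growth reported; active if below 10.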 Active and inactive are the calls of the source.

This test has as its system HL-60(TB) leukemia. Put plainly: NCI-60 one-dose screen, 48 h (100 = growth as untreated, 0 = no growth, -100 = all killed). Particulars: 10 µM unless noted.
`CCc1c(C)c2cc3nc(NCc4ccccc4)oc3c(C)c2oc1=O`: the growth was 80.6% (inactive). The result for `BrC/C=C/C[P+](c1ccccc1)(c1ccccc1)c1ccccc1` reads 9.15% (active); that for `CN(C)c1ccc(C(=C2C=CC(=[N+](C)C)C=C2)c2ccccc2Cl)cc1`, -48.7% (active) and 9.12% (active); that for `CC(=O)Nc1ccc(S(N)(=O)=O)cc1`, 101% (inactive). The result for `CC1Cc2ccccc2N1C(=O)c1ccc(C(=O)c2ccccc2)cc1` (configuration not stated) reads -11.1% (active); that for `CC(C)N(Cc1ccc(CN(C(=O)CCl)C(C)C)cc1)C(=O)CCl`, -46% (active). The result for `CCN1C(=O)N(c2ccccc2)C2NN=c3s/c(=C4\C(=O)N(C(C)C)c5ccccc54)c(=O)n3C21` (configuration not stated) reads -16.1% (active); that for `COc1ccc2c(c1)C(=O)c1c-2c(OCCN(C)C)nc2cc(OC)ccc12`, 27.2% (inactive); that for `CCOC(=O)C1=C(N)Oc2cc(OC)ccc2C1c1ccc(F)c(F)c1` (configuration not stated), -9% (active). In the case of `COc1ccc(-n2nnc(C(=O)NCCc3c[nH]c4ccc(F)cc34)c2C)cc1`, the growth is 86.9% (inactive).

For the compound `O=C1OC(C(O)C(O)CO)C(O)=C1O` (configuration not stated), the growth was 114% (inactive) and 104% (inactive). The result for `CCCCCCN(CCCCCC)c1ccc(/C=C2/SC(=O)N(c3nc(N4CCCC4)nc(N4CCCC4)n3)C2=O)c(C)c1` reads 20.2% (inactive); that for `COc1ccc(-c2nsc3c2NC(=O)CC3c2cccc(Cl)c2)cc1` (configuration not stated), -19.2% (active). For the compound `COC1=CC(c2ccc[nH]2)=N/C1=C\c1[nH]c(C)c(C(=O)OCc2ccccc2)c1C`, the growth was -8.78% (active). For the compound `NC(=S)c1c(N)n(C2OC(CO)C(O)C2O)c2ncnc(N)c12` (configuration not stated), the growth was -43.6% (active).

In the case of `Cc1ccc(/C=C/c2c(C(=O)/C=C/c3ccc(C(F)(F)F)cc3)c(C)nc3ccccc23)cc1`, the growth was -41.3% (active). The result for `CCOC(=O)c1ccc2c(c1)nc(-c1ccc(Cl)cc1)n2-c1cc(C(C)(C)C)[nH]n1` reads -14.7% (active); that for `Cc1ccc(C(=O)NN)cc1`, 124% (inactive). To `OC1CCC(Oc2cccc3cnc(Nc4ccc5nc[nH]c5c4)nc23)CC1` (configuration not stated) belongs -26.1% (active) and 9% (active); to `O=c1c2cc(F)ccc2sc2c(Nc3ccncc3)nc3ccccc3c12`, 6.35% (active). For `COc1ccc(C(O)c2cc3c(N)c(C(=O)Nc4ccc(Cl)cc4)sc3nc2C)cc1` (configuration not stated), the growth is -50.1% (active). The result for `O=[N+]([O-])c1ccccc1N(S(=O)(=O)c1ccccc1)S(=O)(=O)c1ccccc1` reads 5.52% (active) and 108% (inactive); that for `COc1cc(-c2nc3occn3c2-c2ccnc(NCCNS(=O)(=O)c3ccc(Cl)cc3)n2)ccc1F`, 100% (inactive). To `COc1cc2c(cc1OC)N(CCO)C1=C(C(=O)OC1)C2c1ccc(Cl)c(Cl)c1` (configuration not stated) belongs 93.4% (inactive). The result for `O=C(CN1CCOCC1)Nc1ccc(-c2nc3ccccc3s2)cc1` reads 101% (inactive); that for `CN1CCN(CC#CCNC(=O)[C@]23CCC(C)(C)C[C@H]2C2=CC[C@@H]4[C@@]5(C)Cc6c([nH]c7ccccc67)C(C)(C)[C@@H]5CC[C@@]4(C)[C@]2(C)CC3)CC1`, 49.4% (inactive). Regarding `CC(C)CNC(=O)c1ccccc1C(=O)NC1(C(=O)NCC(C)C)CCCC1`, the growth is 92.9% (inactive) and 97.4% (inactive).

With `O=C1OC(c2ccccc2)=N/C1=C\c1ccccc1`, the growth is 113% (inactive). The result for `Nc1nc2c(c3cnccc13)C(c1cccc(Br)c1)Cc1cnccc1-2` (configuration not stated) reads 3.01% (active). To `COc1ccc(-c2cc(-c3cc(OC)ccc3OC)nc(SCC(=O)c3ccccc3)c2C#N)cc1` belongs 98.4% (inactive); to `CCN(CC)CCOc1ccc(/C(=C(/C)c2ccccc2)c2ccc(OC(C)=O)cc2)cc1`, 117% (inactive); to `CCN(CC)CCCCCCNc1ccnc2cc(Cl)ccc12`, 103% (inactive).

Consider `Fc1ccc(Nc2nc3nonc3nc2Nc2ccc(I)cc2)cc1`, for which the growth is -46.3% (active). The result for `COC(=O)c1ccc([N+](=O)[O-])c(C)c1` reads 85.5% (inactive); that for `COc1cc2c(cc1OCCCN1CCN(CCCOc3cc4c(cc3OC)C(=O)N3C[C@H](F)C[C@H]3C=N4)CC1)N=C[C@@H]1C[C@@H](F)CN1C2=O`, -28.8% (active); that for `Cc1ccc(-c2nc3ccccn3c2/C=C2/C(=O)Nc3cc(Cl)ccc32)cc1`, 50.3% (inactive). Take `CN1C(=O)/C(=C/c2ccc(C(=O)Nc3ncc(Cc4ccc(Cl)cc4)s3)cc2)SC1=S`: the growth was 57.6% (inactive).
